PMP22 txn: Cell-based coincidence reporter assay to measure PMP22 gene transcription in S16 Pmp22-F2sN cells - Primary screen. Potency, µM (doses to about 57.5 µM), for inactives: at the highest dose activity change, negative = inhibition, usual class: inhibitors. AID 1508649, 2021. S16 Pmp22-F2sN Schwann cells, FLuc/NLuc coincidence luminescence, 24 h. actives 2% (n = 43,000); active = clear falling dose curves in both reporters; inconclusive = both reporters move, but less clearly or upward; inactive = either reporter flat; the % is the NLuc reporter signal; also: potency is read from the fitted curve at half-maximal effect; % is scaled to controls: 0 for no effect and ±100 for the full control effect
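S16 Schwann cells carrying FLuc/NLuc coincidence reporter in the Pmp22 3' UTR treated with compound 24 h at 37C; FLuc then NLuc luminescence read sequentially by dual-luciferase reagents.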
HTT prom inh: Primary qHTS for Identification of Small Molecule Inhibitors of Huntingtin Promoter Activity; HEK293 HTT promoter firefly luciferase reporter, 24 h; Potency, µM (doses to about 57.5 µM), without a hit: top-dose activity change, negative = inhibition, actives largely listed as inhibitors; actives 0.93% (n = 48,000); AID 1508623, 2021; also: potency is read from the fitted curve at half-maximal effect; nearly all actives have a fitted effect of over 50% in size
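HEK293 cells carrying firefly luciferase reporters were seeded at 2,500 per well in Opti-MEM and cultured for 24 h. They were then treated with compounds at up to 57.5 uM final for 24 h at 37 degrees C before Dual-Glo luminescence readout.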
SKOV3 invasion: Primary qHTS assay for Inhibitors of ovarian cancer metastasis using an organotypic tumor microenvironment (TME) model; SKOV3ip1-GFP adhesion/invasion on 3D omental model, fluorescence; Potency, µM (titrated, usually from 45.8 µM), for the others: top-dose activity change, negative = inhibition, hits mostly inhibitors; actives 0.1% (n = 46,000);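 also: potency is read from the fitted curve at half-maximal effect; plate controls were DMSO wells for no effect and tomatine positive control wells for full effect; nearly all actives have a fitted effect of over 65% in size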
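Primary human omental fibroblast/mesothelial 3D culture pre-formed 48 h. SKOV3ip1-GFP cells added with compounds (0.36-46 umol/L), incubated 2 h RT/16 h 37 C, fixed; GFP cells quantified at 488/509 nm.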
pS6 MEF inh: Acumen qHTS Assay for Inhibitors of the mTORC1 Signaling Pathway in MEF (Tsc2-/-, p53-/-) Cells: Sytravon; Tsc2-/- p53-/- MEF, phospho-rpS6 immunofluorescence/PI, 24 h; Potency, µM (doses to about 38.3 µM), without a hit: at the top dose activity change, negative = inhibition, usual class: inhibitors; actives 0.78% (n = 44,000);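 also: potency is read from the fitted curve at half-maximal effect; plate controls were DMSO for no effect and rapamycin for full effect; nearly all actives have a fitted effect of over 50% in size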
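Tsc2-/-, p53-/- mouse embryonic fibroblasts (empty-vector line) exposed to compound 24 hrs at 37 C, fixed, immunostained for phospho-rpS6 and counterstained with propidium iodide. Acumen laser scanning gives % positive cells from Alexa 488/PI ratio, thresholded using 7.5 nM rapamycin; PI count gives viability.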
S16 F2sN tox: Cell viability qHTS assay in S16 Pmp22-F2sN cells; AID 1508642, 2021; S16 Pmp22-F2sN Schwann cells viability, CellTiter-Glo, 24 h; actives 0.48% (n = 43,000); Potency, µM (highest dose often 57.5 µM), without a hit: at the highest dose activity change, negative = cytotoxicity, most hits filed as cytotoxic; also: potency is read from the fitted curve at half-maximal effect; % is scaled to controls: 0 for no effect and ±100 for the full control effect; nearly all actives have a fitted effect of over 65% in size
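Used to flag compounds lowering reporter output through toxicity, this quantitative HTS measures ATP-based CellTiter-Glo luminescence in S16 Pmp22-F2sN Schwann cells after 24 h compound exposure at 37C.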
HTT-AS act: Primary qHTS for Identification of Small Molecule Activators of Huntingtin-Antisense Promoter Activity. HEK293 HTT-AS promoter firefly luciferase reporter, 24 h; response scale: percent change from vehicle, -100% = no light. Potency, µM (highest dose often 57.5 µM), for inactives: at the top dose activity change, positive = activation, hits mostly activators. actives 0.24% (n = 48,000); also: potency is read from the fitted curve at half-maximal effect; nearly all actives have a fitted effect of over 55% in size
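Firefly luciferase readout (Dual-Glo, 10 min RT) after 24 h, 37 °C compound exposure (final up to 57.5 uM) of HEK293 reporter cells cultured 24 h beforehand; PTC124 at 50 uM final as control inhibitor; activity scaled vehicle 0%, zero RLU -100%.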
NLuc saturating: Biochemical NLuc saturation counterscreen for small molecule modulators of PMP22 gene expression - Nano-Glo assay; Potency, µM (doses to about 57.5 µM), inactives show at the top dose activity change, negative = inhibition, most hits filed as inhibitors; actives 4% (n = 690); Secreted NLuc enzyme (filtered S16 cell medium), Nano-Glo luminescence; shares compounds with PMP22 txn; also: potency is read from the fitted curve at half-maximal effect; % is scaled to controls: 0 for no effect and ±100 for the full control effect
NLuc Km counter: Biochemical coelenterazine-based NLuc counterscreen for small molecule modulators of PMP22 gene expression - Km assay; shares compounds with PMP22 txn; secreted NLuc enzyme, coelenterazine luminescence, Km conditions; Potency, µM (doses to about 57.5 µM), without a hit: top-dose activity change, negative = inhibition, usual class: inhibitors; actives 5% (n = 690); also: potency is read from the fitted curve at half-maximal effect; % is scaled to controls: 0 for no effect and ±100 for the full control effect
FLuc ctr PMP22: Biochemical FLuc counterscreen for small molecule modulators of PMP22 gene expression; AID 1508640, 2021; shares compounds with PMP22 txn; purified P. pyralis FLuc, luminescence, 10 min; Potency, µM (series often up to 57.5 µM), for the others: at the highest dose activity, negative = inhibition, actives largely listed as inhibitors; 690 tested, under 10 active; also: % of control where 0% means no effect
Target sequence (P08659 whole entry, looked up): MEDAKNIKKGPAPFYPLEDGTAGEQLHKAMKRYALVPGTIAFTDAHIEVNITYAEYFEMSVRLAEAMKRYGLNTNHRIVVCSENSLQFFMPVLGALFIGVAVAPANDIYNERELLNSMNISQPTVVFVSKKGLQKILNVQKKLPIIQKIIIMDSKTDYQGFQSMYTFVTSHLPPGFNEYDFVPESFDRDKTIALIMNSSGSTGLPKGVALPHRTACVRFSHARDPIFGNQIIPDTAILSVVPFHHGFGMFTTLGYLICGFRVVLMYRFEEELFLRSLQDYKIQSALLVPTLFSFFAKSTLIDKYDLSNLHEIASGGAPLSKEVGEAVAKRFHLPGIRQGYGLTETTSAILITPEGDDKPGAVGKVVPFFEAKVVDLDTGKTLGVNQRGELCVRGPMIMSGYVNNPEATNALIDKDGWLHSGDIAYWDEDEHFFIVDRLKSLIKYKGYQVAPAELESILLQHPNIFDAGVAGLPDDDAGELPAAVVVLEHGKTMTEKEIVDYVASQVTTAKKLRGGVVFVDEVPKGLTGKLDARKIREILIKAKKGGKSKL
S16 viab conf: Cell viability qHTS assay in S16 Pmp22-F2sN cells - Confirmatory screen; shares compounds with PMP22 txn; S16 Schwann cells viability, CellTiter-Glo ATP luminescence, 24 h; Potency, µM (top dose mostly 57.5 µM), without a hit: at the top dose activity change, negative = viability loss, most hits filed as cytotoxic; actives 7% (n = 690); also: potency is read from the fitted curve at half-maximal effect; % is scaled to controls: 0 for no effect and ±100 for the full control effect
PMP22 txn conf: Cell-based coincidence reporter assay to measure PMP22 gene transcription in S16 Pmp22-F2sN cells - Confirmatory screen; AID 1508646, 2021; shares compounds with PMP22 txn; actives 22% (n = 690); S16 Schwann cells Pmp22-F2sN, dual luciferase, 24 h; Potency, µM (titrated, usually from 57.5 µM), for the others: at the top dose activity change, negative = inhibition, actives largely listed as inhibitors; active = clear falling dose curves in both reporters; inconclusive = both reporters move, but less clearly or upward; inactive = either reporter flat; the % is the FLuc reporter signal; also: potency is read from the fitted curve at half-maximal effect
An asterisk follows results filed as active. An excerpt weighted towards active compounds, which were near 3.6% of everything screened. Unless noted, calls follow the shape of the dose curve; as a rule, active = well fitted curve in the direction sought with a large enough effect; inconclusive = small, poorly fitted or top-dose-only effect, or another doubt; inactive = no such curve, though single readings can be large; an effect the other way counts as inactive or inconclusive.

COc1cc(NC(=O)N2CCC(CN3CCOCC3)CC2)cc(OC)c1OC was read as PMP22 txn -46%, HTT prom inh -16%, SKOV3 invasion -7%, pS6 MEF inh -8%, S16 F2sN tox 14%, HTT-AS act -1%, NLuc saturating -7%, NLuc Km counter 1%, FLuc ctr PMP22 -6%, S16 viab conf 2% and PMP22 txn conf 7%.
`Cc1c(C(=O)Nc2ccccc2Br)oc2ccc(S(=O)(=O)N3CCOCC3)cc12` gave PMP22 txn inconclusive, HTT prom inh -2%, SKOV3 invasion 0%, pS6 MEF inh 10%, S16 F2sN tox 21% and HTT-AS act -10%.
Cc1ccc2nc(NC(=O)CSc3nc4c(c(=O)n3-c3ccccc3)SCC4)sc2c1 was read as HTT prom inh inconclusive, SKOV3 invasion -5% and HTT-AS act -34%.
For COC(=O)N1CCN(Cc2cccc(NC(=O)Nc3ccc(C)nc3)c2F)CC1 the results were HTT prom inh -18%, SKOV3 invasion 5% and HTT-AS act -24%.
CC(C)OCCCNc1ncnc2sc3c(c12)CCCC3 was read as PMP22 txn 14µM*, HTT prom inh inconclusive, SKOV3 invasion inactive, pS6 MEF inh -20%, S16 F2sN tox -10%, HTT-AS act -39%, NLuc saturating -3%, NLuc Km counter -3%, FLuc ctr PMP22 -9%, S16 viab conf -7% and PMP22 txn conf -6%.
`CCc1ccc(CNC(=O)CSc2c3c(nc4ccc(Cl)cc24)CCCC3)cc1` gave PMP22 txn 6.2µM*, HTT prom inh -18%, SKOV3 invasion -6%, pS6 MEF inh 0%, S16 F2sN tox -1%, HTT-AS act -9%, NLuc saturating -8%, NLuc Km counter inconclusive, FLuc ctr PMP22 5%, S16 viab conf 4% and PMP22 txn conf inconclusive.
For Cc1ccc(NC(=O)C2CCN(c3nnc(C)c4c(C)n(-c5ccccc5)nc34)CC2)cc1Cl the results were PMP22 txn -3%, HTT prom inh -9%, SKOV3 invasion -3%, pS6 MEF inh -8%, S16 F2sN tox 11% and HTT-AS act -5%.
CCCCn1c(=O)c2oc3ccccc3c2n(CC(=O)Nc2cc(C)ccc2C)c1=O was read as PMP22 txn inconclusive, HTT prom inh -13%, SKOV3 invasion -1%, pS6 MEF inh -5%, S16 F2sN tox 0% and HTT-AS act -8%.
For CCOc1ccc(-c2c(C)nn3c(C)c(C(=O)NCC(C)c4ccccc4)cnc23)cc1OCC (configuration not stated) the results were PMP22 txn 17µM*, HTT prom inh inconclusive, SKOV3 invasion inactive, pS6 MEF inh -16%, S16 F2sN tox 4%, HTT-AS act -30%, NLuc saturating inconclusive, NLuc Km counter inconclusive, FLuc ctr PMP22 -3%, S16 viab conf -16% and PMP22 txn conf inconclusive.
For Cc1cccc(NC(=O)CSc2nnc(-c3cccs3)o2)c1 the results were PMP22 txn 6%, HTT prom inh 89%, SKOV3 invasion 2%, pS6 MEF inh -8%, S16 F2sN tox -7% and HTT-AS act 25µM*.
CCCCn1c(=O)c2oc3ccccc3c2n(CC(=O)Nc2ccc(CC)cc2)c1=O was read as PMP22 txn 14µM*, HTT prom inh -11%, SKOV3 invasion -1%, pS6 MEF inh 1%, S16 F2sN tox 14%, HTT-AS act -3%, NLuc saturating -10%, NLuc Km counter 5%, FLuc ctr PMP22 -12%, S16 viab conf -4% and PMP22 txn conf inconclusive.
`CC1(C)CC(=O)c2c(C(F)(F)F)nn(-c3ccc(C(N)=O)c(NC4CCC(O)CC4)c3)c2C1` (configuration not stated) gave HTT prom inh inconclusive, SKOV3 invasion -5% and HTT-AS act -62%.
Screening COc1ccc(NC(=O)c2ccc3c(=O)n4nc(Nc5ccccc5C)sc4nc3c2)cc1 returned PMP22 txn inconclusive, HTT prom inh -21%, SKOV3 invasion 3%, pS6 MEF inh -3%, S16 F2sN tox 11% and HTT-AS act -16%.

Screening data from PubChem.
